# According to PubChem BioAssay (NCATS):
# Records with an inconclusive call do not appear. Where a call stands in place of a potency, no number is given. Unmarked numbers belong to inactive results. Activity calls are given as the source filed them. Calls follow the shape of the dose curve; as a rule, active = well fitted curve in the direction sought with a large enough effect; inconclusive = small, poorly fitted or top-dose-only effect, or another doubt; inactive = no such curve, though single readings can be large; an effect the other way counts as inactive or inconclusive.
# Legend:
# [1] = Viability qHTS for spleen associated tyrosine kinase inhibitor (SYKi) drug resistant MV4-11 cells (AID 1963824); also: nearly all actives have a fitted effect of over 35% in size
# Summary of the method: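 SYK-inhibitor-resistant MV4-11 AML cells were seeded at 500 per well onto compound and cultured 72 hours (37 °C, 5% CO2). CellTiter-Glo was then added, and after 10 min at room temperature, luminescence gave viability.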
# [2] = Cellular viability qHTS for adrenocortical cancer (ACC) cell line SW-13 (AID 1963989); details: SW-13 ACC cells viability, CellTiter-Glo, 48 h; activity (max response): active compounds read low; also: nearly all actives have a fitted effect of over 65% in size;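 as to activity (max response): cells grown in serum-free medium with ITS supplement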
# Summary of the method: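 48 h treatment, SW-13 in ITS/DMEM serum-free; doses up to 46 uM; readout CellTiter-Glo luminescence; curve fit four-parameter logistic.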
# [3] = Cellular viability qHTS for adrenocortical cancer (ACC) cell line NCI-H295R (AID 1963990); also: nearly all actives have a fitted effect of over 60% in size
# Summary of the method: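 Compound titrations (up to 46 uM final) are applied to NCI-H295R cultures for 48 h at 37C. Viable cell number is estimated by CellTiter-Glo signal, normalised to DMSO and doxorubicin controls.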
# Potency is read from the fitted curve at half-maximal effect.
Compound,Potency [1],activity (max response) [2],Potency [3],Potency [2]
CC1=C2C[C@H]3[C@@H](CC=C4C[C@@H](O)CC[C@@]43C)[C@@H]2CC[C@]12O[C@@H]1C[C@H](C)CN[C@H]1[C@H]2C,14.8 µM (active),-8.25%,inactive,–
CC[n+]1c(-c2ccccc2)c2cc(N)ccc2c2ccc(N)cc21,4.22 µM (active),–,14.6 µM (active),5.17 µM (active)
CN(C)CCc1c[nH]c2cccc(OP(=O)(O)O)c12,inactive,-5.41%,inactive,–
COc1cc(CC(C)N)cc2c1OCO2 (stereo unspecified),inactive,-21.8%,inactive,–
COc1cc(CCN)cc(OC)c1OC,inactive,-7.31%,inactive,–
Cc1ccc(-c2nc3ccc(C)cn3c2CC(=O)N(C)C)cc1,inactive,-1.33%,inactive,–
N#Cc1nn(-c2c(Cl)cc(C(F)(F)F)cc2Cl)c(N)c1S(=O)C(F)(F)F (stereo unspecified),10.6 µM (active),–,2.59 µM (active),5.8 µM (active)
CCN(CC)CCc1c[nH]c2ccccc12,inactive,-11.9%,inactive,–
Clc1cccc(N2CCNCC2)c1,inactive,2.07%,inactive,–
CCCCOC(=O)c1ccccc1C(=O)OCc1ccccc1,17.2 µM (active),0.138%,inactive,–
CC[C@H](O)C(C[C@H](C)N(C)C)(c1ccccc1)c1ccccc1,inactive,-19.9%,–,–
C=CC(=O)NCNC(=O)C=C,inactive,-0.888%,inactive,–
CCC(C)(C)c1ccc(O)cc1,inactive,0.304%,inactive,–
Clc1cccc(SC2CCNCC2)n1,inactive,3.75%,–,–
C[CH2][Hg][S]c1ccccc1C(=O)O,inactive,–,1.64 µM (active),2.59 µM (active)
COc1ccc(C(c2ccc(OC)cc2)C(Cl)(Cl)Cl)cc1,21.5 µM (active),–,28.2 µM (active),28.2 µM (active)
O=[N+]([O-])c1cc([As](=O)(O)O)ccc1O,inactive,2.65%,inactive,–

Compound,Potency [1],activity (max response) [2],Potency [3],Potency [2]
CCC(CC)(CNC(=O)CCCO)c1cccc(OC)c1,inactive,8.71%,inactive,–
COc1ccc(OC)c(CC(C)N)c1 (stereo unspecified),inactive,-20.2%,inactive,–
C[C@]12CC[C@H]3[C@@H](CCC4=CC(=O)CC[C@@]43C)[C@@H]1CC[C@@H]2C(=O)O,inactive,11.4%,inactive,–
CC[N+]1(C)CCCC(OC(=O)C(O)(c2ccccc2)c2ccccc2)C1 (stereo unspecified),inactive,0.735%,inactive,–
COP(=S)(OC)Oc1ccc(S(=O)(=O)N(C)C)cc1,inactive,-2.83%,inactive,–
Clc1ccccc1N1CCNCC1,inactive,-1.85%,inactive,–
NCC(O)c1ccc(O)cc1 (stereo unspecified),inactive,9.24%,inactive,–
C[N+]1(C)[C@@H]2CC[C@H]1CC(OC(=O)C(CO)c1ccccc1)C2 (stereo partly specified),inactive,-4.66%,inactive,–
Cc1cc(O)ccc1Cl,inactive,10.8%,inactive,–
O=[N+]([O-])c1c2ccccc2cc2ccccc12,24.1 µM (active),8.46%,inactive,–
C[C@H](Nc1ncnc2nc[nH]c12)c1nc2ccc(F)cc2c(=O)n1-c1ccccc1,0.651 µM (active),-19.1%,–,–
COC(C)(C)CCCC(C)C/C=C/C(C)=C/C(=O)OC(C)C (stereo unspecified),inactive,12.4%,inactive,–
COC(=O)[C@@]12OC[C@]34[C@H]([C@@H](O)[C@@H]1O)[C@@]1(C)CC(=O)C(O)=C(C)[C@@H]1C[C@H]3OC(=O)[C@H](OC(=O)/C=C(\C)C(C)C)[C@@H]24,0.0132 µM (active),–,12.6 µM (active),6.31 µM (active)
C#CCOC(C(=O)OCCN(C)C)(c1ccccc1)c1ccccc1,inactive,15.9%,inactive,–
COc1c2c(cc3c1OCO3)CCN(C)C2,inactive,-10%,inactive,–
c1ccc2nc(N3CCNCC3)ccc2c1,inactive,-8.05%,inactive,–
